The text below walks through data of PubChem BioAssay (EPA / NIEHS).

In experiment [1] the target is human RAR-related Orphan Receptor gamma (RORg), RORC (gene 6097) (UniProt P51449). Briefly: ATG_RORg_TRANS: Attagene TRANS-FACTORIAL HepG2 Assay for human RAR-related Orphan Receptor gamma (RORg) (AID 2283011). Put shortly:
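HepG2 cells transiently transfected with GAL4-UAS reporter units and chimeric RORg-Gal4 construct; after 24 h chemical exposure, reporter mRNA measured by RT-PCR with fluorescent capillary electrophoresis, gain of signal fitted against DMSO.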

Experiment [2] addresses Retinoic acid receptor RXR-alpha (Homo sapiens) (UniProt P19793). Briefly: ATG_RXRa_TRANS: Attagene TRANS-FACTORIAL HepG2 Assay for human Retinoid X Receptor alpha (RXRa) (AID 2283012). Put shortly: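 Cells (HepG2) carried transiently transfected GAL4-responsive reporter units. Following a 24 h chemical incubation, reporter mRNA induction was read via RT-PCR fragment analysis; DMSO served as negative control and baseline.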

The target of experiment [3] is human Vitamin D Receptor (VDR), VDR (gene 7421) (UniProt P11473). Briefly: ATG_VDR_TRANS: Attagene TRANS-FACTORIAL HepG2 Assay for human Vitamin D Receptor (VDR) (AID 2283022). Put shortly:
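HepG2 cells were transiently transfected with GAL4-UAS reporter units and a chimeric VDR-Gal4 construct, then dosed for 24 hours. Reporter mRNA was quantified by RT-PCR, fluorescent labeling, HpaI digestion and capillary electrophoresis; gain of signal analysed vs DMSO.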

Experiment [4] addresses human Thyroid Receptor alpha (THRa1), THRA (gene 7067) (UniProt P10827). As to the kind of experiment: ATG_THRa1_TRANS: Attagene TRANS-FACTORIAL HepG2 Assay for human Thyroid Receptor alpha (THRa1) (AID 2283014). In short, it runs like this:
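HepG2 cells transiently transfected with chimeric NR-Gal4 and GAL4-UAS reporter units, dosed 24 h. Reporter mRNA quantified by RT-PCR, fluorescent labeling, HpaI digestion and capillary electrophoresis; gain-of-signal fit versus DMSO.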

Experiment [5] addresses human Retinoid X Receptor beta (RXRb), RXRB (gene 6257) (UniProt P28702). As to the kind of experiment: ATG_RXRb_TRANS: Attagene TRANS-FACTORIAL HepG2 Assay for human Retinoid X Receptor beta (RXRb) (AID 2283013). Put shortly:
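Multiplexed TRANS reporter assay in HepG2; 24 h dosing; reporter mRNA by RT-PCR/CE fluorescence; gain-of-signal relative to DMSO.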

Read-out in experiment [6]: Interleukin-1 alpha (IL1a), IL1A (gene 3552)
Briefly: BSK_BE3C_IL1a: BioMAP Diversity Plus: BE3C Assay for Interleukin-1 alpha (IL1a) Biomarker Activity (AID 2283016; active = hit-call score of the fitted dose curve at least 0.9, where 1 is the maximum; inactive = score below 0.9). The note with it: primary human bronchial epithelial cells; actives raise or lower the signal. Put shortly:
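Cultures of primary human bronchial epithelial cells receive test chemical. After 24 h, IL-1a is quantified by ELISA, while parallel wells are fixed in TCA and SRB-stained for total protein. Changes in either direction are fitted relative to DMSO.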

Read-out in experiment [7]: Monocyte Chemoattractant Protein-1 (MCP1), CCL2 (gene 6347)
Briefly: BSK_3C_MCP1: BioMAP Diversity Plus: 3C Assay for Monocyte Chemoattractant Protein-1 (MCP1) Biomarker Activity (AID 2283017; active = hit-call score of the fitted dose curve at least 0.9, where 1 is the maximum; inactive = score below 0.9). The note with it: primary human endothelial cells (HUVEC); actives raise or lower the signal. In short, it runs like this: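 Human umbilical vein endothelial cells (3C system) exposed to chemicals for 24 h; MCP-1 quantified by ELISA against the DMSO baseline with bidirectional fitting, and parallel SRB staining used to assess cytotoxicity.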

Read-out in experiment [8]: Human Leukocyte Antigen - DR isotype (HLADR), HLA-DRA (gene 3122)
As to the kind of experiment: BSK_3C_HLADR: BioMAP Diversity Plus: 3C Assay for Human Leukocyte Antigen - DR isotype (HLADR) Biomarker Activity (AID 2283019; active = hit-call score of the fitted dose curve at least 0.9, where 1 is the maximum; inactive = score below 0.9;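 for outcome: ELISA of cell-surface HLA-DR on HUVEC 24 h after dosing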). The settings on record: primary human endothelial cells (HUVEC); actives raise or lower the signal. In short, it runs like this:
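HUVEC monoculture, HLA-DR measured by ELISA 24 h after chemical dosing. Fitted bidirectionally against DMSO baseline; parallel SRB staining assessed cytotoxicity, with 3C proliferation read by SRB at 48 h.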

Read-out in experiment [9]: Monokine induced gamma interferon (MIG), CXCL9 (gene 4283)
Briefly: BSK_3C_MIG: BioMAP Diversity Plus: 3C Assay for Monokine induced gamma interferon (MIG) Biomarker Activity (AID 2283021; active = hit-call score of the fitted dose curve at least 0.9, where 1 is the maximum; inactive = score below 0.9;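 for AC50: MIG protein level measured by immunoassay in the treated endothelial cultures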). The note with it: primary human endothelial cells (HUVEC); actives raise or lower the signal. In short, it runs like this: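 After 24 h of treatment, human umbilical vein endothelial cultures (3C system) had their MIG biomarker level determined by ELISA, with DMSO serving as negative control.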

Experiment [10] in a line: BSK_3C_SRB: Viability Assessment in the BioMAP Diversity Plus: 3C Assay (AID 2283023; active = hit-call score of the fitted dose curve at least 0.9, where 1 is the maximum; inactive = score below 0.9;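 note: fitted both ways against DMSO so a hit may be signal rise or drop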). The settings on record: primary human endothelial cells (HUVEC). In short, it runs like this: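 Human umbilical vein endothelial cells in the 3C system, treated 24 h. Total protein measured by 0.1% sulforhodamine B staining after 10% TCA fixation, read at 560 nm; bidirectional fit versus DMSO.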

The nature of experiment [11]: BSK_3C_Vis: BioMAP Diversity Plus: 3C Assay for Morphology Visualization (AID 2283025; active = hit-call score of the fitted dose curve at least 0.9, where 1 is the maximum; inactive = score below 0.9;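 note: fitted both ways so gain or loss versus DMSO counts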;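 for AC50: light microscopy image of cell morphology used as background control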). The note with it: primary human endothelial cells (HUVEC). Put shortly: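 Endothelial cells from human umbilical vein were treated with test chemicals for 24 h and inspected by light microscopy for changes in cell conformation.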
Read-out in experiment [12]: Pselectin, SELP (gene 6403)
As to the kind of experiment: BSK_4H_Pselectin: BioMAP Diversity Plus: 4H Assay for Pselectin Biomarker Activity (AID 2283026; active = hit-call score of the fitted dose curve at least 0.9, where 1 is the maximum; inactive = score below 0.9). The settings on record: primary human endothelial cells (HUVEC); actives raise or lower the signal. Put shortly:
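Human vascular endothelium from umbilical vein; P-selectin measured by ELISA at 24 h post-dose, with cytotoxicity checked by sulforhodamine B total-protein staining in parallel cultures (0.1% SRB after 10% TCA fixation, read at 560 nm).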

Experiment [13] can be described thus: BSK_4H_SRB: Viability Assessment in the BioMAP Diversity Plus: 4H Assay (AID 2283027; active = hit-call score of the fitted dose curve at least 0.9, where 1 is the maximum; inactive = score below 0.9;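 note: cells exposed to compound for 24 h before staining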;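 for AC50: curves fitted both ways versus DMSO so AC50 may be loss or gain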). The settings on record: primary human endothelial cells (HUVEC). In short, it runs like this:
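Absorbance at 560 nm of SRB-stained total protein served as the viability read-out in confluent primary human umbilical vein endothelium 24 h after chemical treatment. Curves were fitted bidirectionally against DMSO as negative control.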

Experiment [14] in a line: BSK_BE3C_SRB: Viability Assessment in the BioMAP Diversity Plus: BE3C Assay (AID 2283028; active = hit-call score of the fitted dose curve at least 0.9, where 1 is the maximum; inactive = score below 0.9;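 for AC50: fitted both ways so AC50 may mark signal gain or loss versus DMSO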). The note with it: primary human bronchial epithelial cells. Put shortly:
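Human bronchial epithelial primary cells in confluent culture, 24 h after chemical dosing; total protein by 0.1% SRB staining after 10% TCA fixation, read at 560 nm. Bidirectional fitting versus DMSO baseline.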

Read-out in experiment [15]: Thrombomodulin, THBD (gene 7056)
Briefly: BSK_3C_Thrombomodulin: BioMAP Diversity Plus: 3C Assay for Thrombomodulin Biomarker Activity (AID 2283029; active = hit-call score of the fitted dose curve at least 0.9, where 1 is the maximum; inactive = score below 0.9). The settings on record: primary human endothelial cells (HUVEC); actives raise or lower the signal. Put shortly: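 Thrombomodulin ELISA, human primary HUVEC, 24 h post-dose; data fitted in both directions relative to DMSO.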

SMILES strings stand for the structures. Inconclusive results are not listed. The source made the active and inactive calls. Rule for the calls, unless noted: active = hit-call score of the fitted dose curve at least 0.9, where 1 is the maximum; inconclusive = response in the unintended direction; inactive = score below 0.9.

Sequence of human Thyroid Receptor alpha (THRa1), THRA (gene 7067) (P10827 whole entry, looked up, the tested form may be a part): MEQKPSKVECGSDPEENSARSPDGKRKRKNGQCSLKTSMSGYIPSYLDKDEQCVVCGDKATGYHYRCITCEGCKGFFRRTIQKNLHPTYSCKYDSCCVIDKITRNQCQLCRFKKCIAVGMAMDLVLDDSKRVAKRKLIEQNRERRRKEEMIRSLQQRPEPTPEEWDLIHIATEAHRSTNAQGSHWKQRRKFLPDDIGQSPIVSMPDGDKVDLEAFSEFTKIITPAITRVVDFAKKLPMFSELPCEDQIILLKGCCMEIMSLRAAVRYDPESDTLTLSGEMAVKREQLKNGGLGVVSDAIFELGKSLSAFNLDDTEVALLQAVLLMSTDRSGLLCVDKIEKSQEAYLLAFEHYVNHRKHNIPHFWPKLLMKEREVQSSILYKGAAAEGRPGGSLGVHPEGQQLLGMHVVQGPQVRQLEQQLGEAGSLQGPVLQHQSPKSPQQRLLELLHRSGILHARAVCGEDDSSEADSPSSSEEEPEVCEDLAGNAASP
Sequence of human RAR-related Orphan Receptor gamma (RORg), RORC (gene 6097) (P51449 whole entry, looked up, the tested form may be a part): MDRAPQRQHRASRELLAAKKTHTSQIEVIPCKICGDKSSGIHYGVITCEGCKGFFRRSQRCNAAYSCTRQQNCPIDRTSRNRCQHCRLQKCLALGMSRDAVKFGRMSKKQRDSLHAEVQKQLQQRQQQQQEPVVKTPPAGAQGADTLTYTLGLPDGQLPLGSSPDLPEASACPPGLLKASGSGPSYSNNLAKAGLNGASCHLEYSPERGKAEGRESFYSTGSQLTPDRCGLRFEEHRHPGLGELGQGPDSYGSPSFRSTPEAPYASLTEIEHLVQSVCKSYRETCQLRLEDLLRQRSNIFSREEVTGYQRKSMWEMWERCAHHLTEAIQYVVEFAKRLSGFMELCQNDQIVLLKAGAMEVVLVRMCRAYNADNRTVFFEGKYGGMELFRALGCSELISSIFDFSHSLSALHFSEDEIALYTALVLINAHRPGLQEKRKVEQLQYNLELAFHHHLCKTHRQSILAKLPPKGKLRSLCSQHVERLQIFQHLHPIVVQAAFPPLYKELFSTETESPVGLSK
Sequence of human Vitamin D Receptor (VDR), VDR (gene 7421) (P11473 whole entry, looked up, the tested form may be a part): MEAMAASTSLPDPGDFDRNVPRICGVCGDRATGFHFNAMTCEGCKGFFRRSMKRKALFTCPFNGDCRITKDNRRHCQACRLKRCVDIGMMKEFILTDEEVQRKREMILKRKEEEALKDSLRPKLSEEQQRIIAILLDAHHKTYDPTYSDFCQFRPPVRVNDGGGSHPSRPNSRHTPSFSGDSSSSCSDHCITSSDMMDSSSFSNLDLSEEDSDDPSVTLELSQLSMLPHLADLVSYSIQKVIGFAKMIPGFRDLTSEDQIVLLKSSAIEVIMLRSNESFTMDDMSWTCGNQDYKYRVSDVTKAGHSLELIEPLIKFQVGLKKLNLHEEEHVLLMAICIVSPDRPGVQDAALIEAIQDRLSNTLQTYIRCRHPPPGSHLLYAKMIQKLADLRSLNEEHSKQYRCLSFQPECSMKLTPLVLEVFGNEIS
Sequence of Retinoic acid receptor RXR-alpha (Homo sapiens) (P19793 whole entry, looked up, the tested form may be a part): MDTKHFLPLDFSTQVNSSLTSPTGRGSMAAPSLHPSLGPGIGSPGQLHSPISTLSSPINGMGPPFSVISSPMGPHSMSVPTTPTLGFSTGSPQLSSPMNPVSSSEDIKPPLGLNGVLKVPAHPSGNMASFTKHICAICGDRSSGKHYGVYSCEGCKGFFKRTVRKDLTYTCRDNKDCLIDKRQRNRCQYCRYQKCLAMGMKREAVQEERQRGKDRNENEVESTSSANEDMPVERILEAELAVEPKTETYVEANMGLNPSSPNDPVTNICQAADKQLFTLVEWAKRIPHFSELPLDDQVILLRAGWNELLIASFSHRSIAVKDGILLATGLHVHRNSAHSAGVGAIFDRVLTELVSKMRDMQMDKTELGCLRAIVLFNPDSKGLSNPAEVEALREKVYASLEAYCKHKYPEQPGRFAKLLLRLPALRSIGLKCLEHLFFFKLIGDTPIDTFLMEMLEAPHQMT
Sequence of human Retinoid X Receptor beta (RXRb), RXRB (gene 6257) (P28702 whole entry, looked up): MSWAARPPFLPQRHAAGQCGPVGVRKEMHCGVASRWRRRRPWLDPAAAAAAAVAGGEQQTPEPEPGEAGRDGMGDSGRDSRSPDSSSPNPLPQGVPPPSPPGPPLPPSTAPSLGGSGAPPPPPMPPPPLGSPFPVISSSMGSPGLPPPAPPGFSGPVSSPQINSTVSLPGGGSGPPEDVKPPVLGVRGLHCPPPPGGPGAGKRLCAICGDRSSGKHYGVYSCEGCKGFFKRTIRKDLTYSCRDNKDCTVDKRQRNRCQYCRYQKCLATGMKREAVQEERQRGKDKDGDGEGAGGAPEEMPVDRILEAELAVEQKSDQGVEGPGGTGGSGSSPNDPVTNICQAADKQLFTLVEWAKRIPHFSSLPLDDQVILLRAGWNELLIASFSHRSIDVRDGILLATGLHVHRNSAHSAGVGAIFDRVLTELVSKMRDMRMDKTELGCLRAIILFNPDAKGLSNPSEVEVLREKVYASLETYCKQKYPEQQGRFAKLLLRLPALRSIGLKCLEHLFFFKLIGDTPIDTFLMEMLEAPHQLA

As to `O=C(O)CC(C(=O)O)S(=O)(=O)O` (centres undefined), the compound was classed as inactive in [1], in experiment [2] and in experiment [3].
`CC(C)=CCl`: the result in [1], in experiment [2] and in [4] was inactive.
As to `CCN(CC)c1cccc(C)c1`, the compound was called inactive in [1], in [5] and in experiment [3].
`CCCCCCCCCCCCCC(=O)OC(C)C`: the compound was classed as inactive in experiment [1], in experiment [2], in experiment [5], in experiment [4] and in [3].
For `CCC(C)C(=O)OCCc1ccccc1` (centres undefined), the call in experiment [1], in experiment [2], in experiment [5] and in experiment [4] was inactive.
In the case of `CCCCOC(=O)C(C)CC` (centres undefined), the compound was called inactive in experiment [1], in experiment [5] and in experiment [3].
A word on the AC50: it is the concentration giving half of the maximal activity seen. For `CC(=O)/C=C/C1C(C)=CCCC1(C)C` (centres undefined), the compound was classed as inactive in experiment [1], in [2], in experiment [4] and in experiment [3]. The AC50 in experiment [5] is 31.3 µM (active).
In the case of `CC(C)CC(=O)OCc1ccccc1`, the result in experiment [1] and in [5] was inactive.
For the compound `C=C1C[C@H]2[C@@H]3C=C(C)C4=CC(=O)CC[C@]4(C)[C@H]3CC[C@]2(C)[C@@]1(OC(C)=O)C(C)=O`, in experiment [2], the compound was called inactive.
For `CC(=O)OC(C)c1ccccc1` (centres undefined), the compound was classed as inactive in experiment [1], in experiment [2], in experiment [4] and in [3].
Turning to `CCC[Si](OC)(OC)OC`, the compound was called inactive in experiment [1], in experiment [2], in experiment [5], in [4] and in experiment [3].
On to `CC/C=C\C/C=C\C/C=C\CCCCCCCC(=O)OC`, for which the call in experiment [1], in experiment [2] and in [3] was inactive. For the same compound, the AC50 is 125 µM (active) in experiment [5]; 16.2 µM (active) in experiment [6]; 31.7 µM (active) in experiment [7]; 10.7 µM (active) in [8]; 37.2 µM (active) in [9]; 29.8 µM (active) in experiment [10]. For the same compound, the AC50 in experiment [11] was 37.5 µM (active); in [12], 19.9 µM (active); in [13] it was 20 µM (active); in experiment [14] it was 28.5 µM (active); in experiment [15] it was 5.05 µM (active).
As to `CCCCOCCOCCOC(C)=O`, the compound was called inactive in experiment [1], in experiment [2], in experiment [4] and in experiment [3].
Take `O=C(Cl)c1c(Cl)c(Cl)c(C(=O)Cl)c(Cl)c1Cl`: the outcome in [1], in experiment [2], in experiment [6], in experiment [7], in [8] and in experiment [9] was inactive. Moreover, the outcome in experiment [10], in experiment [11], in experiment [12], in experiment [13], in [14] and in [15] was inactive. Further, the AC50 in [5] was 100 µM (active).
With `CC1=NN(c2ccc(S(=O)(=O)O)cc2)C(=O)C1N=Nc1ccccc1` (centres undefined), the compound was called inactive in experiment [1], in experiment [5], in experiment [4] and in experiment [3].
Take `C[Si]1(C)O[Si](C)(C)O[Si](C)(C)O[Si](C)(C)O[Si](C)(C)O1`: the outcome in experiment [1], in experiment [2] and in experiment [4] was inactive.
`[Cl][Sc]([Cl])[Cl]`: the outcome in experiment [1], in experiment [4] and in [3] was inactive.
